From publication PMC10812921, “Transcriptional Coactivator BOB1 (OBF1, OCA-B) Modulates the Specificity of DNA Recognition by the POU-Domain Factors OCT1 and OCT2 in a Monomeric Configuration”

Assays:
POU1 (OCT1 POU domain) = POU1 (OCT1 POU domain) (human, UniProt P14859 260-458); test: EMSA-SELEX-seq; no BOB1; 20 mM Tris-HCl pH 7.6, 140 mM NaCl, 10% glycerol, 0.5 mM EDTA, 0.05% Triton X-100, 0.1 mg/mL BSA, 0.1 mg/mL poly(dI-dC), 5 mM DTT, room temperature, 20 min; high values mean tight binding; settings: protein: recombinant; dsDNA, one strand shown
Sequence of POU1 (OCT1 POU domain) (P14859 260-458): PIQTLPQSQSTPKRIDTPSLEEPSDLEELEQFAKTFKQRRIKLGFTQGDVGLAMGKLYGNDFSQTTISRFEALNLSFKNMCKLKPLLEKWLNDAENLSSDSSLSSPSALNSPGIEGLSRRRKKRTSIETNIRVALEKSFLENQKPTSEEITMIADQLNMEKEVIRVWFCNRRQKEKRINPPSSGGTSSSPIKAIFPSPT
In short: (§1)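 After expression in E. coli BL21, tagged POU-domain proteins were purified under denaturing conditions and then renatured. Each binding reaction held 30 ng protein and 300 ng of a PCR-amplified double-stranded random 35-nt library in 20 μL Tris–HCl pH 7.6 binding buffer, with or without 28 ng coactivator protein, for 20 min at RT. Bands holding complexes were cut from native 6% PAGE, eluted and PCR-amplified across four rounds, and the output was Illumina-sequenced. The value given for binding preference is the share, in percent, of sequenced 8-mers fitting a motif pattern.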

POU2 (OCT2 POU domain) = molecular target: T1, POU2 (OCT2 POU domain) (human, UniProt P09086 175-386); test: as above; settings: protein: recombinant; dsDNA, one strand shown
T1 sequence: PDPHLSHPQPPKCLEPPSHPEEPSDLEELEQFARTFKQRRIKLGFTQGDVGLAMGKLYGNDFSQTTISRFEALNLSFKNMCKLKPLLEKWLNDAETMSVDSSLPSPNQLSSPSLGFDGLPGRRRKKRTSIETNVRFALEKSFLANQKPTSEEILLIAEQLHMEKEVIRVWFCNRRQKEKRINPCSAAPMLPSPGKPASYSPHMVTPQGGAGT
In short: as §1

[1] = molecular target: POU1 (OCT1 POU domain);BOB1 (OBF1, OCA-B) (human;human, UniProt P14859;Q16633 260-458;1-256, |); test: EMSA-SELEX-seq; with BOB1 (ternary complex band); 20 mM Tris-HCl pH 7.6, 140 mM NaCl, 10% glycerol, 0.5 mM EDTA, 0.05% Triton X-100, 0.1 mg/mL BSA, 0.1 mg/mL poly(dI-dC), 5 mM DTT, room temperature, 20 min; high values mean tight binding; settings: protein: recombinant;recombinant; copies: 1;1; dsDNA, one strand shown
In short: as §1

[2] = molecular target: T2, POU2 (OCT2 POU domain);BOB1 (OBF1, OCA-B) (human;human, UniProt P09086;Q16633 175-386;1-256, |); test: as above; settings: protein: recombinant;recombinant; copies: 1;1; dsDNA, one strand shown
T2 sequence 1: T1 sequence
T2 sequence 2: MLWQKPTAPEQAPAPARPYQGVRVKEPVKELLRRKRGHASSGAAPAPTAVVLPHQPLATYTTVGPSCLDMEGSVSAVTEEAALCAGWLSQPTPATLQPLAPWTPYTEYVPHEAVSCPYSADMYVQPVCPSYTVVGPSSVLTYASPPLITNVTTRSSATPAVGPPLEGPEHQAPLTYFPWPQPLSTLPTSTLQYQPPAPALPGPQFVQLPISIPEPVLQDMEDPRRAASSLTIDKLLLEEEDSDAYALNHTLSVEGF
In short: as §1

| Sequence | binding signal (POU1 (OCT1 POU domain)) | binding signal (POU2 (OCT2 POU domain)) | binding signal [1] | binding signal [2] |
| --- | --- | --- | --- | --- |
| AAACGAAG | 0.045 % of ANNNNAAN 8-mers | 0.0483 % of ANNNNAAN 8-mers | 0.0589 % of ANNNNAAN 8-mers | 0.0528 % of ANNNNAAN 8-mers |
| AGGTCAAG | 0.0297 % of ANNNNAAN 8-mers | 0.042 % of ANNNNAAN 8-mers | 0.0277 % of ANNNNAAN 8-mers | 0.0289 % of ANNNNAAN 8-mers |
| ACTGGAAG | 0.021 % of ANNNNAAN 8-mers | 0.027 % of ANNNNAAN 8-mers | 0.0211 % of ANNNNAAN 8-mers | 0.0314 % of ANNNNAAN 8-mers |
| ACACGAAA | 0.0332 % of ANNNNAAN 8-mers | 0.027 % of ANNNNAAN 8-mers | 0.0386 % of ANNNNAAN 8-mers | 0.0215 % of ANNNNAAN 8-mers |
| AAGTCAAG | 0.0332 % of ANNNNAAN 8-mers | 0.0403 % of ANNNNAAN 8-mers | 0.0367 % of ANNNNAAN 8-mers | 0.033 % of ANNNNAAN 8-mers |
| AGGGGAAG | 0.0557 % of ANNNNAAN 8-mers | 0.0673 % of ANNNNAAN 8-mers | 0.0507 % of ANNNNAAN 8-mers | 0.057 % of ANNNNAAN 8-mers |
| ATCCAAAA | 0.0591 % of ANNNNAAN 8-mers | 0.0414 % of ANNNNAAN 8-mers | 0.0722 % of ANNNNAAN 8-mers | 0.0446 % of ANNNNAAN 8-mers |
| ACTTGAAT | 0.0828 % of ANNNNAAN 8-mers | 0.0961 % of ANNNNAAN 8-mers | 0.0613 % of ANNNNAAN 8-mers | 0.071 % of ANNNNAAN 8-mers |
| AGCATAAT | 0.269 % of ANNNNAAN 8-mers | 0.277 % of ANNNNAAN 8-mers | 0.0757 % of ANNNNAAN 8-mers | 0.106 % of ANNNNAAN 8-mers |
| AATGCAAT | 0.0862 % of ANNNNAAN 8-mers | 0.0949 % of ANNNNAAN 8-mers | 0.089 % of ANNNNAAN 8-mers | 0.0916 % of ANNNNAAN 8-mers |
| ACGCGAAA | 0.0179 % of ANNNNAAN 8-mers | 0.0265 % of ANNNNAAN 8-mers | 0.0211 % of ANNNNAAN 8-mers | 0.0314 % of ANNNNAAN 8-mers |
| ACTGAAAT | 0.0522 % of ANNNNAAN 8-mers | 0.0639 % of ANNNNAAN 8-mers | 0.0472 % of ANNNNAAN 8-mers | 0.0495 % of ANNNNAAN 8-mers |
| ACCTTAAT | 0.0629 % of ANNNNAAN 8-mers | 0.0679 % of ANNNNAAN 8-mers | 0.0418 % of ANNNNAAN 8-mers | 0.0545 % of ANNNNAAN 8-mers |
| AGACAAAC | 0.0313 % of ANNNNAAN 8-mers | 0.0265 % of ANNNNAAN 8-mers | 0.0414 % of ANNNNAAN 8-mers | 0.0322 % of ANNNNAAN 8-mers |
| AAGAGAAT | 0.0728 % of ANNNNAAN 8-mers | 0.0806 % of ANNNNAAN 8-mers | 0.0738 % of ANNNNAAN 8-mers | 0.0553 % of ANNNNAAN 8-mers |
| AAAGCAAC | 0.0256 % of ANNNNAAN 8-mers | 0.0259 % of ANNNNAAN 8-mers | 0.0281 % of ANNNNAAN 8-mers | 0.0272 % of ANNNNAAN 8-mers |
| ATTGGAAA | 0.0927 % of ANNNNAAN 8-mers | 0.0794 % of ANNNNAAN 8-mers | 0.11 % of ANNNNAAN 8-mers | 0.0735 % of ANNNNAAN 8-mers |
| ACGCAAAC | 0.0614 % of ANNNNAAN 8-mers | 0.0437 % of ANNNNAAN 8-mers | 0.103 % of ANNNNAAN 8-mers | 0.0512 % of ANNNNAAN 8-mers |
| ACCTAAAC | 0.013 % of ANNNNAAN 8-mers | 0.0178 % of ANNNNAAN 8-mers | 0.0211 % of ANNNNAAN 8-mers | 0.0223 % of ANNNNAAN 8-mers |
| ATTCAAAC | 0.153 % of ANNNNAAN 8-mers | 0.15 % of ANNNNAAN 8-mers | 0.199 % of ANNNNAAN 8-mers | 0.125 % of ANNNNAAN 8-mers |
| ATGAGAAT | 0.101 % of ANNNNAAN 8-mers | 0.134 % of ANNNNAAN 8-mers | 0.0784 % of ANNNNAAN 8-mers | 0.106 % of ANNNNAAN 8-mers |
| ACTGGAAC | 0.0168 % of ANNNNAAN 8-mers | 0.0207 % of ANNNNAAN 8-mers | 0.0183 % of ANNNNAAN 8-mers | 0.0206 % of ANNNNAAN 8-mers |
| ATGGTAAG | 0.0984 % of ANNNNAAN 8-mers | 0.127 % of ANNNNAAN 8-mers | 0.071 % of ANNNNAAN 8-mers | 0.09 % of ANNNNAAN 8-mers |
| ACAGAAAA | 0.0389 % of ANNNNAAN 8-mers | 0.0472 % of ANNNNAAN 8-mers | 0.0472 % of ANNNNAAN 8-mers | 0.0322 % of ANNNNAAN 8-mers |
| AAATAAAC | 0.116 % of ANNNNAAN 8-mers | 0.119 % of ANNNNAAN 8-mers | 0.142 % of ANNNNAAN 8-mers | 0.13 % of ANNNNAAN 8-mers |
| ATTATAAG | 0.121 % of ANNNNAAN 8-mers | 0.163 % of ANNNNAAN 8-mers | 0.0843 % of ANNNNAAN 8-mers | 0.0966 % of ANNNNAAN 8-mers |
| AGATCAAA | 0.0393 % of ANNNNAAN 8-mers | 0.0483 % of ANNNNAAN 8-mers | 0.0414 % of ANNNNAAN 8-mers | 0.0355 % of ANNNNAAN 8-mers |
| AATGGAAA | 0.242 % of ANNNNAAN 8-mers | 0.155 % of ANNNNAAN 8-mers | 0.268 % of ANNNNAAN 8-mers | 0.164 % of ANNNNAAN 8-mers |
| ATCTAAAA | 0.0564 % of ANNNNAAN 8-mers | 0.0524 % of ANNNNAAN 8-mers | 0.0535 % of ANNNNAAN 8-mers | 0.0669 % of ANNNNAAN 8-mers |
| AGAATAAC | 0.0534 % of ANNNNAAN 8-mers | 0.0673 % of ANNNNAAN 8-mers | 0.0312 % of ANNNNAAN 8-mers | 0.0487 % of ANNNNAAN 8-mers |
